Our source for the outcome and AC50 values is PubChem BioAssay (EPA / NIEHS).

The nature of experiment [1]: ATG_M_61_CIS: Attagene CIS-FACTORIAL HepG2 Assay for M61 Transcription Factor (Internal Marker) (AID 2282937). The note with it: HepG2 Attagene CIS-FACTORIAL M61 internal marker reporter; actives raise or lower the signal. The method in brief: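 Human liver HepG2, transient MRTU transfection (cis promoter elements), 24 h compound. Total RNA → oligo(dT) RT → PCR → FAM label → HpaI → CE. Internal background marker; bidirectional fitting, DMSO = baseline.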

Experiment [2] can be described thus: ATG_EGR_CIS: Attagene CIS-FACTORIAL HepG2 Assay for human Early Growth Response 1 (EGR1) (AID 2282938). The note with it: HepG2 Attagene CIS-FACTORIAL EGR reporter mRNA; actives raise or lower the signal. The procedure, abridged:
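Transient transfection of human HepG2 with multiple cis-regulated reporter units, chemical exposure 24 h, total RNA isolated. Reverse transcription, PCR, fluorescent labelling and capillary electrophoresis quantify reporter transcripts; activity fitted bidirectionally against DMSO.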

Experiment [3] can be described thus: ATG_M_19_CIS: Attagene CIS-FACTORIAL HepG2 Assay for M19 Transcription Factor (Internal Marker) (AID 2282939). As to conditions: HepG2 Attagene CIS-FACTORIAL M19 internal marker reporter; actives raise or lower the signal. The procedure, abridged:
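Readout: fluorescent reporter-transcript fragments by capillary electrophoresis after RT-PCR. Human HepG2 liver cells carried transfected MRTU constructs reporting endogenous transcription-factor activity; exposure 24 h. Gain or loss of signal fitted relative to DMSO.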

A short description of experiment [4]: ATG_ERE_CIS: Attagene CIS-FACTORIAL HepG2 Assay for Estrogen Response Element (ERE) (AID 2282940). The note with it: HepG2 ERE cis-reporter, Attagene RNA transcript; actives raise or lower the signal. The method in brief:
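Readout: reporter mRNA induction by RT-PCR, FAM-labelled primer extension, HpaI digestion and capillary electrophoresis, 24 h after dosing transfected HepG2 cells. Endogenous transcription factors act on cis-element-regulated reporters. Gain or loss fitted against DMSO.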

A short description of experiment [5]: ATG_Ets_CIS: Attagene CIS-FACTORIAL HepG2 Assay for human Erythroblast Transformation Specific (ETS) (AID 2282941). The note with it: HepG2 ETS cis-reporter transcription, actives raise or lower the signal. The method in brief:
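After transient cis-reporter transfection, HepG2 cells receive test chemical for 24 h. Reporter mRNA levels, measured by RT-PCR and capillary electrophoresis fluorescence, are analysed bidirectionally relative to the DMSO baseline.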

Experiment [6] has as its target Hepatocyte nuclear factor 3-beta (Homo sapiens) (UniProt Q9Y261). Kind of experiment: ATG_FoxA2_CIS: Attagene CIS-FACTORIAL HepG2 Assay for human Forkhead box A2 (FOXA2) (AID 2282942). As to conditions: HepG2 cis-reporter transcription factor activity, 24 h; actives raise or lower the signal. The method in brief: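 Transient MRTU transfection of HepG2 liver cells; 24 h treatment; total RNA → oligo(dT) RT → PCR → FAM primer extension → HpaI cut → CE. Bidirectional fit vs DMSO.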

A short description of experiment [7]: ATG_FoxO_CIS: Attagene CIS-FACTORIAL HepG2 Assay for human Forkhead box O (FoxO) (AID 2282943). The note with it: HepG2 Attagene cis-reporter, FoxO element, mRNA; actives raise or lower the signal. The procedure, abridged: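 Transfected HepG2 reporter cells exposed to test chemical for 24 h; reporter RNA measured by reverse transcription, PCR and fluorescent capillary electrophoresis; curves fitted for increases and decreases against DMSO.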

A short description of experiment [8]: ATG_GATA_CIS: Attagene CIS-FACTORIAL HepG2 Assay for human GATA Binding Protein (AID 2282944). As to conditions: HepG2 GATA cis-element reporter, Attagene multiplex mRNA; actives raise or lower the signal. The procedure, abridged:
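Read-out: fluorescent reporter mRNA fragments resolved by capillary electrophoresis after RT-PCR. Human liver HepG2 cells carried transiently transfected cis-regulated reporter constructs; chemicals incubated 24 h; gain or loss of signal fitted relative to DMSO.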

Experiment [9] is described as follows: ATG_GLI_CIS: Attagene CIS-FACTORIAL HepG2 Assay for human Zinc Finger Protein GLI1 (AID 2282945). The note with it: HepG2, Attagene cis-factorial reporter mRNA, GLI element; actives raise or lower the signal. The method in brief:
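Transiently transfected HepG2 cells report endogenous transcription factor activity via cis-element-driven reporter units. After 24 h compound exposure, reporter mRNA was measured by RT-PCR with capillary electrophoresis; bidirectional fitting against DMSO baseline.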

Experiment [10] in a line: ATG_GRE_CIS: Attagene CIS-FACTORIAL HepG2 Assay for human Glucocorticoid Response Elements (GRE) (AID 2282947). As to conditions: HepG2 GRE cis-reporter, Attagene multiplex mRNA; actives raise or lower the signal. The method in brief: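 Transiently transfected HepG2 cells carrying GRE cis-reporter units (endogenous TF activity) dosed 24 h; reporter mRNA quantified by RT-PCR, 6-FAM labelling, HpaI digestion and capillary electrophoresis. Bidirectional fit versus DMSO baseline.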

Experiment [11] in a line: ATG_ISRE_CIS: Attagene CIS-FACTORIAL HepG2 Assay for human Interferon Regulatory Factor 1 (IRF1) binding to an Interferon-Stimulated Response Element (ISRE) (AID 2282948). As to conditions: HepG2 ISRE cis-reporter (Attagene), mRNA transcription readout; actives raise or lower the signal. The method in brief: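 Quantitation relies on labelled RT-PCR fragments separated by capillary electrophoresis. Human HepG2 cells bearing cis-promoter reporter constructs were treated 24 h; DMSO served as baseline for bidirectional fitting.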

Experiment [12] in a line: ATG_M_32_CIS: Attagene CIS-FACTORIAL HepG2 Assay for M32 Transcription Factor (Internal Marker) (AID 2282949).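 Further: background control marker of the multiplexed CIS panel rather than a real target.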 The note with it: HepG2 Attagene cis-factorial M32 reporter, mRNA; actives raise or lower the signal. The procedure, abridged:
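Fluorescent capillary electrophoresis peaks of HpaI-digested, FAM-labelled RT-PCR reporter products give the signal. Source: transiently transfected human liver HepG2 cells, 24 h after chemical dosing; bidirectional fitting against DMSO.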

Experiment [13] can be described thus: ATG_M_06_CIS: Attagene CIS-FACTORIAL HepG2 Assay for M06 Transcription Factor (Internal Marker) (AID 2282950). As to conditions: HepG2 Attagene CIS-FACTORIAL M06 internal marker reporter; actives raise or lower the signal. The procedure, abridged: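 Terse: HepG2, transient MRTU transfection (FuGene 6), 24 h dosing; total RNA, oligo(dT) RT, PCR, FAM label, HpaI cut, capillary electrophoresis; bidirectional fit vs DMSO baseline; background-control endpoint.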

Experiment [14] deals with Hypoxia-inducible factor 1-alpha (Homo sapiens) (UniProt Q16665). Kind of experiment: ATG_HIF1a_CIS: Attagene CIS-FACTORIAL HepG2 Assay for human Hypoxia Inducible Factor 1 (HIF1A) (AID 2282951). The note with it: HepG2 Attagene cis-factorial HIF1a reporter transcription; actives raise or lower the signal. The method in brief: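 Transient MRTU transfection of human HepG2 liver cells, 24 h compound treatment, then total RNA isolation, oligo(dT) reverse transcription, PCR amplification, fluorescent labelling and capillary electrophoresis of reporter fragments. Gain or loss relative to DMSO.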

Experiment [15] has as its target Hepatocyte nuclear factor 6 (Homo sapiens) (UniProt Q9UBC0). Kind of experiment: ATG_HNF6_CIS: Attagene CIS-FACTORIAL HepG2 Assay for human Hepatocyte Nuclear Factor 6 (HNF6) (AID 2282952). As to conditions: HepG2 Attagene cis-factorial HNF6 reporter transcription; actives raise or lower the signal. The procedure, abridged: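 HepG2, transient MRTU transfection (cis promoters); 24 h chemical exposure; total RNA → oligo(dT) RT → PCR → 6-FAM labelling → HpaI cut → CE; bidirectional fit vs DMSO.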

For experiment [16], the target named is Heat shock factor protein 1 (Homo sapiens) (UniProt Q00613). The experiment in a line: ATG_HSE_CIS: Attagene CIS-FACTORIAL HepG2 Assay for human Heat Shock Transcription Factor 1 (HSE) (AID 2282953). The note with it: HepG2 HSE cis-reporter, Attagene RNA transcription; actives raise or lower the signal. The procedure, abridged: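 Read-out: fluorescence of reporter-specific RT-PCR fragments separated by capillary electrophoresis. HepG2 carrying transfected cis-element reporter units; 24 h dosing; activity fitted in both directions relative to DMSO baseline.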

The nature of experiment [17]: ATG_MRE_CIS: Attagene CIS-FACTORIAL HepG2 Assay for human Metal Responsive Element (MRE) (AID 2282954). As to conditions: HepG2 MRE cis-reporter transcription, Attagene multiplex; actives raise or lower the signal. The method in brief:
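HepG2 cells transiently transfected with cis-element-driven reporter units; mRNA measured 24 h after dosing. Reporter transcripts quantified by RT-PCR, FAM labelling, HpaI digestion and capillary electrophoresis; bidirectional fit versus DMSO.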

Experiment [18] can be described thus: ATG_PBREM_CIS: Attagene CIS-FACTORIAL HepG2 Assay for human Phenobarbital-responsive Enhancer Module (PBREM) (AID 2282955). As to conditions: HepG2 PBREM cis-reporter, Attagene multiplexed transcription; actives raise or lower the signal. The procedure, abridged:
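Endogenous transcription factors in human liver HepG2 cells drive a PBREM cis-element reporter, whose transcript level after 24 h treatment is quantified by RT-PCR with capillary electrophoresis; activity fitted in both directions against DMSO.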

Experiment [19] in a line: ATG_E_Box_CIS: Attagene CIS-FACTORIAL HepG2 Assay for human Enhancer Box (E-box) (AID 2282936). The note with it: HepG2 E-box cis-reporter transcription, actives raise or lower the signal. The procedure, abridged: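 HepG2 cells transiently transfected with multiplexed cis-element reporter units, dosed 24 h; reporter mRNA quantified by RT-PCR, 6-FAM labelling, HpaI digestion and capillary electrophoresis. E-box (USF1) signal fitted bidirectionally vs DMSO.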

Usually AC50 stands for the midpoint of the concentration-response curve, whichever way the signal moves.

Structures are written as SMILES. Active and inactive are the calls of the source. How the source made its calls: active means hit-call score of the fitted dose curve at least 0.9, where 1 is the maximum; inactive means score below 0.9.

Chain of Hepatocyte nuclear factor 3-beta (Homo sapiens) (Q9Y261 whole entry, looked up): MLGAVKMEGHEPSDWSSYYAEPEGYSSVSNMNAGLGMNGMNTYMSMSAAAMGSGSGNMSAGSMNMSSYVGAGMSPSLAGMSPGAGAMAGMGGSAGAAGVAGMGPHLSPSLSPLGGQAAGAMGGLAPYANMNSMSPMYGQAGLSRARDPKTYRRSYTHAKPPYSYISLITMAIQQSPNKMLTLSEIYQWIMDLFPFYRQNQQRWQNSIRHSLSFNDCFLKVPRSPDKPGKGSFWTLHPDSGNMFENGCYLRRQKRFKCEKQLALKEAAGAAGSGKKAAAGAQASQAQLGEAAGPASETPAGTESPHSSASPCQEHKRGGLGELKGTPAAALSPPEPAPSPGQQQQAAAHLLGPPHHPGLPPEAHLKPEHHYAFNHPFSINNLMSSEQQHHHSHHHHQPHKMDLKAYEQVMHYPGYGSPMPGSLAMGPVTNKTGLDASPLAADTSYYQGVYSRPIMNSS
Chain of Heat shock factor protein 1 (Homo sapiens) (Q00613 whole entry, looked up, the tested form may be a part): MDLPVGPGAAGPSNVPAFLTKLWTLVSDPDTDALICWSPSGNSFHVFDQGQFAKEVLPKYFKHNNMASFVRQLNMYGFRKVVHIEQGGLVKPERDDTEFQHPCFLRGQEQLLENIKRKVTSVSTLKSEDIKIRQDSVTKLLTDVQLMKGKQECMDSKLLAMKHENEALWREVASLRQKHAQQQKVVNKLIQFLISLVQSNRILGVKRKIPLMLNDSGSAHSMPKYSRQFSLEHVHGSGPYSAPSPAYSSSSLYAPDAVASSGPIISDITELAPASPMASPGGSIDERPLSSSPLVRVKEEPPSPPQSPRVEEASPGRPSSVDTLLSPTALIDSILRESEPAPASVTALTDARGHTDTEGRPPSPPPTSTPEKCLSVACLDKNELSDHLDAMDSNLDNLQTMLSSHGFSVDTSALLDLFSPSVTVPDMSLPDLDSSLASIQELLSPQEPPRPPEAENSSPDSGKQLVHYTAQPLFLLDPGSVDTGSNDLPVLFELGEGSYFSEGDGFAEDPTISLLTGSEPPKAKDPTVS
Chain of Hypoxia-inducible factor 1-alpha (Homo sapiens) (Q16665 whole entry, looked up, the tested form may be a part): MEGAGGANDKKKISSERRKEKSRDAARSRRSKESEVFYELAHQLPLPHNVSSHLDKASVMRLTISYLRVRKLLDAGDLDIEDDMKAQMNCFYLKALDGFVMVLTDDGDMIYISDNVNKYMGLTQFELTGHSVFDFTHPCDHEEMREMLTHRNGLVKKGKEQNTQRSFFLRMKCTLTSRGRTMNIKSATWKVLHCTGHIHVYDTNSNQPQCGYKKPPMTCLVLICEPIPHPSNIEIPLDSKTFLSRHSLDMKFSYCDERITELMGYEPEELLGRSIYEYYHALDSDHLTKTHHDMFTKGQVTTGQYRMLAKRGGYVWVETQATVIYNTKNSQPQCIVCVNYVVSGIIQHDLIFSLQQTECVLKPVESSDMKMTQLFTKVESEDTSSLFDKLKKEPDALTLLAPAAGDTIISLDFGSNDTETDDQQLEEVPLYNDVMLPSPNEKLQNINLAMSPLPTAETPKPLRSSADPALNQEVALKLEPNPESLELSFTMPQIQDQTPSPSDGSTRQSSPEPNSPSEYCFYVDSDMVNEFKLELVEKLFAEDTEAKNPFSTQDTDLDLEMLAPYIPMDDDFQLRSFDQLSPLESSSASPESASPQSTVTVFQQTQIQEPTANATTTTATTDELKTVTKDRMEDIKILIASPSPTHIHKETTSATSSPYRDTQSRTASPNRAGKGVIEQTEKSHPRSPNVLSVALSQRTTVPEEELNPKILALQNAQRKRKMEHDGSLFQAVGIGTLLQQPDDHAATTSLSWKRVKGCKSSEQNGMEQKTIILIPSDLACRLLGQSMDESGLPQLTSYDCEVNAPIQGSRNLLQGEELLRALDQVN
Chain of Hepatocyte nuclear factor 6 (Homo sapiens) (Q9UBC0 whole entry, looked up): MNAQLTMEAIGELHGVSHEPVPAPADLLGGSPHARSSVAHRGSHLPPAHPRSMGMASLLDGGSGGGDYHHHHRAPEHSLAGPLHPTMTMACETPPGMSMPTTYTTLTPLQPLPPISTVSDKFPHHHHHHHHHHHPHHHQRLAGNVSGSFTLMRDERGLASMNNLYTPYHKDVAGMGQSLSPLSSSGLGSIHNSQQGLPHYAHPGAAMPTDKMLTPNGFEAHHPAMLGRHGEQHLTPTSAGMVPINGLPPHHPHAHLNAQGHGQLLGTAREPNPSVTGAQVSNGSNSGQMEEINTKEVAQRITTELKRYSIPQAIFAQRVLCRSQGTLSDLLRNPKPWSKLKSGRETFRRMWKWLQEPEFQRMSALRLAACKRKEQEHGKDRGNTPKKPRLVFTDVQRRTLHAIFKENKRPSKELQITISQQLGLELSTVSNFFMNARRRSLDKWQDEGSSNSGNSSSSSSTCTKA

Regarding `CC/C(=C\C(=N/O)C(N)=O)C(C)[N+](=O)[O-]` (stereo not drawn), the call in experiment [1], in experiment [2], in [3], in [4], in experiment [5] and in experiment [6] was inactive. Besides, the molecule was called inactive in [7], in [8], in experiment [9], in experiment [10], in [11] and in [12]. Besides, the call in [13], in experiment [14], in experiment [15], in [16], in experiment [17] and in [18] was inactive.

`O=c1[nH]c2ccc(S(=O)CCN3CCC(Cc4ccc(F)cc4)CC3)cc2o1` (stereo not drawn): the outcome in experiment [1], in experiment [3], in [4], in [5], in [6] and in experiment [7] was inactive. The molecule was called inactive in experiment [8], in experiment [9], in experiment [10], in experiment [11], in experiment [13] and in experiment [14]. Moreover, the result in [15], in experiment [16] and in experiment [18] was inactive. In addition, the AC50 was 121 µM (active) in experiment [2] and 155 µM (active) in experiment [17].

With `CC(=O)c1ccc2c(c1)[C@H](NC(=O)c1ccc(F)cc1)[C@@H](O)C(C)(C)O2`, the outcome in experiment [19], in experiment [1], in experiment [2], in experiment [3], in [5] and in experiment [6] was inactive. In addition, the result in experiment [7], in experiment [8], in experiment [9], in experiment [10], in experiment [11] and in experiment [12] was inactive. Besides, the result in experiment [13], in experiment [14], in experiment [15], in [16], in experiment [17] and in [18] was inactive.
